Laboratory results reported in PubChem BioAssay (NCATS).
Several values for one entry are separate records, joined by “and”; a condition that tells them apart may be missing. Equal values may be shown once. Records with an inconclusive call do not appear. Activity calls are given as the source filed them. Unless noted, calls follow the shape of the full dose curve.

Legend:
[1] = molecular target: Bile acid receptor (Homo sapiens) (UniProt Q96RI1); experiment: qHTS assay for small molecule antagonists of farnesoid X receptor signaling (AID 588526); also: % is scaled to controls: 0 for no effect and ±100 for the full control effect
How it was run: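 Antagonist mode: titrated compounds tested against chenodeoxycholic acid stimulation (normalized to 50 uM CDCA and DMSO) in GeneBLAzer HEK293T cells for 16 h. Beta-lactamase read by CCF4 fluorescence; IC50 from Hill fits.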

[2] = molecular target: Glucocorticoid receptor (Homo sapiens) (UniProt P04150); experiment: qHTS assay for small molecule agonists of glucocorticoid receptor signaling (AID 588532; active = well fitted curve in the direction sought with a large enough effect in the signal ratio, with a control signal flat; the % refers to the signal ratio;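 also: 100% = dexamethasone at 0.1 µM and 0% = DMSO only wells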); conditions: HeLa MMTV-bla, beta-lactamase ratio, agonist, 18 h; stronger effect = higher value; percent of dexamethasone control, DMSO zero
How it was run: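 HeLa GRE-bla reporter cells; 18 h compound exposure at 37 C; 2 h CCF4 loading at room temperature; fluorescence at 460 and 530 nm; EC50 by Hill equation.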

[3] = molecular target: Glucocorticoid receptor (Homo sapiens) (UniProt P04150); experiment: qHTS assay for small molecule antagonists of glucocorticoid receptor signaling (AID 588533; active = well fitted inhibition curve with a large enough effect in the signal ratio, with a control signal flat, not every such curve was filed as active; the % refers to the signal ratio; also: % is scaled to controls: 0 for no effect and ±100 for the full control effect)
How it was run: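 Antagonist-mode qHTS: compound titrations added to GRE-bla HeLa cells, then dexamethasone 2 nM final; 18 h, 37 C. CCF4 FRET fluorescence normalized to dexamethasone and DMSO; IC50 from Hill fit.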

[4] = qHTS assay for small molecule antagonists of peroxisome proliferator-activated receptor delta signaling (AID 588535; active = well fitted inhibition curve with a large enough effect in the signal ratio, with a control signal flat, not every such curve was filed as active; the % refers to the signal ratio;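 as to max response: cells co-treated with a PPAR-delta agonist as stimulator during compound exposure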); conditions: HEK293T PPARd-UAS-bla, beta-lactamase FRET ratio, 18 h; 460 nm channel
How it was run: (§1)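 Cells were seeded at 4000 per well in assay medium containing 2% charcoal/dextran FBS and held 5 hrs at 37 C. Compounds were then added for 18 hrs. CCF4 substrate was applied for 2 hrs at room temperature before fluorescence reading.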

[5] = molecular target: Peroxisome proliferator-activated receptor delta (Homo sapiens) (UniProt Q03181); experiment: as above
How it was run: as §1

[6] = molecular target: Peroxisome proliferator-activated receptor gamma (Homo sapiens) (UniProt P37231); experiment: qHTS assay for small molecule agonists of peroxisome proliferator-activated receptor gamma signaling (AID 588536; active = well fitted curve in the direction sought with a large enough effect in the signal ratio, with a control signal flat, not every such curve was filed as active; the % refers to the signal ratio;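 also: 0% = DMSO basal wells and 100% = rosiglitazone at 2 µM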)
How it was run: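 HEK293 UAS-bla reporter line, 1% charcoal/dextran FBS; titration, 16 h, 37 C; CCF4 loading 2 h RT; fluorescence 460/530 nm. Normalized to rosiglitazone 2 uM = 100%, DMSO = 0%.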

[7] = molecular target: Peroxisome proliferator-activated receptor gamma (Homo sapiens) (UniProt P37231); experiment: qHTS assay for small molecule antagonists of peroxisome proliferator-activated receptor gamma signaling (AID 588537; active = well fitted inhibition curve with a large enough effect in the signal ratio, with a control signal flat, not every such curve was filed as active; the % refers to the signal ratio;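 also: reporter cells co-stimulated with 50 nM rosiglitazone agonist during compound treatment; % of control where 0% means no effect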)
How it was run: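 Step one: plate 3000 HEK293 UAS-bla cells per well in medium with 1% stripped serum and hold 6-6.5 h at 37 C. Step two: add compound and 50 nM agonist for 16 h. Step three: CCF4 loading, fluorescence read.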

[8] = qHTS assay for small molecule agonists of retinoid X receptor alpha signaling (AID 588544); conditions: HEK293T RXRa-UAS-bla, beta-lactamase reporter, 18 h; 530 nm emission;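 as to activation: 0% = DMSO basal wells and 100% = reference agonist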
[9] = molecular target: Retinoic acid receptor RXR-alpha (Homo sapiens) (UniProt P19793); experiment: as above
[10] = molecular target: Thyroid hormone receptor beta (Homo sapiens) (UniProt P10828); experiment: qHTS assay for small molecule agonists of thyroid hormone receptor beta signaling (AID 588545)
How it was run: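 In this cell-based screen, titrated compounds act on HEK 293 cells held in medium with 2% charcoal/dextran FBS, NEAA and pyruvate for 18 hrs at 37 C. Responses are expressed relative to T3 (10 nM) as 100% and basal DMSO as 0%.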

[11] = qHTS assay for small molecule antagonists of retinoid X receptor alpha signaling (AID 588546; active = well fitted inhibition curve with a large enough effect in the signal ratio, with a control signal flat, not every such curve was filed as active; the % refers to the signal ratio;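 also: cells stimulated with 9-cis-retinoic acid as agonist; % is scaled to controls: 0 for no effect and ±100 for the full control effect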); conditions: HEK293T RXRa-UAS-bla, beta-lactamase ratio, antagonist mode; measured here: W530 green channel, cytotoxicity proxy
How it was run: (§2)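 Beta-lactamase reporter inhibition, read as CCF4 fluorescence ratio (ex 405, em 460/530 nm) after 2 h at RT. HEK293T UAS-bla cells, 2500/well, were stimulated with 9-cis-RA at 500 or 100 nM final alongside test compound for 18 h at 37 C.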

[12] = molecular target: Retinoic acid receptor RXR-alpha (Homo sapiens) (UniProt P19793); experiment: as above; conditions: HEK293T RXRa-UAS-bla, beta-lactamase ratio, antagonist mode
How it was run: as §2

[13] = molecular target: Voltage-gated inwardly rectifying potassium channel KCNH2 (Homo sapiens) (UniProt Q12809); experiment: qHTS Assay for Small Molecule Inhibitors of the Human hERG Channel Activity (AID 588834; active = well fitted inhibition curve with a large enough effect;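 also: top concentration of the series differs between compounds; % is scaled to controls: 0 for no effect and ±100 for the full control effect; lower thallium flux fluorescence means stronger hERG block; nearly all actives have a fitted effect of over 50% in size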)
How it was run: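 U2OS cells transduced with hERG via BacMam (MOI ~100), plated 2000/well, loaded with FluxOR thallium dye, compound ~10 min, then stimulation buffer; fluorescence decrease read kinetically; AC50 from Hill fits.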

[14] = molecular target: Androgen receptor (Homo sapiens) (UniProt P10275); experiment: qHTS assay for small molecule agonists of androgen receptor signaling (AID 588515; active = well fitted curve in the direction sought with a large enough effect in the signal ratio, with a control signal flat; the % refers to the signal ratio; also: % is scaled to controls: 0 for no effect and ±100 for the full control effect); conditions: AR-UAS-bla HEK293, beta-lactamase ratio, agonist 16 h; stronger effect = higher value
How it was run: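 EC50 and efficacy came from Hill fits of titrations (up to 92 uM) normalized to 30 nM R1881 as 100% and DMSO as 0%. Compound exposure was 16 h at 37 C on AR-UAS-bla HEK293 cells, with a 405/460/530 nm CCF4 fluorescence read.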

[15] = molecular target: Androgen receptor (Homo sapiens) (UniProt P10275); experiment: qHTS assay for small molecule antagonists of androgen receptor signaling (AID 588516; active = well fitted curve in the direction sought with a large enough effect in the signal ratio, with a control signal flat, not every such curve was filed as active; the % refers to the signal ratio; also: % is scaled to controls: 0 for no effect and ±100 for the full control effect)
How it was run: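 AR-UAS-bla-GripTite HEK 293 cells (2000/well, 5 h at 37 C) received compound titrations, then R1881 at 10 nM final; after 16 h at 37 C, CCF4 dye 2 h RT, beta-lactamase fluorescence read; IC50 from Hill fits.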

[16] = molecular target: Vitamin D3 receptor (Homo sapiens) (UniProt P11473); experiment: qHTS assay for small molecule antagonists of vitamin D receptor signaling (AID 588541)
How it was run: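 VDR-UAS-bla HEK293T cells in 2% charcoal-stripped FBS were stimulated with 1-alpha,25-dihydroxyvitamin D3 (3 nM final) plus compound for 16 h at 37 C. The beta-lactamase CCF4 readout was normalized to 50 nM agonist and DMSO, and Hill fits gave IC50.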

[17] = molecular target: Vitamin D3 receptor (Homo sapiens) (UniProt P11473); experiment: qHTS assay for small molecule agonists of vitamin D receptor signaling (AID 588543);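 also: 0% = DMSO basal and 100% = reference agonist control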
How it was run: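 GeneBLAzer VDR-UAS-bla HEK293T cells in 2% charcoal-stripped FBS medium were dosed with compound titrations for 16 h at 37 °C; CCF4 β-lactamase readout (405 nm ex, 460/530 nm em). EC50 and efficacy from Hill fits, normalized to 50 nM calcitriol (100%) and DMSO (0%).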

[18] = molecular target: Estrogen receptor (Homo sapiens) (UniProt P03372); experiment: qHTS assay for small molecule antagonists of estrogen receptor alpha signaling (AID 588513; active = well fitted curve in the direction sought with a large enough effect in the signal ratio, with a control signal flat, not every such curve was filed as active; the % refers to the signal ratio; also: % is scaled to controls: 0 for no effect and ±100 for the full control effect)
How it was run: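 ER-alpha-UAS-bla GripTite HEK 293 cells in medium with 2% charcoal/dextran-treated FBS were preincubated 4 h at 37 C, dosed with compound (1:2 titration), stimulated with 0.5nM 17-beta-estradiol for 18 h, then read by CCF4 beta-lactamase fluorescence.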

[19] = molecular target: Estrogen receptor (Homo sapiens) (UniProt P03372); experiment: qHTS assay for small molecule agonists of estrogen receptor alpha signaling (AID 588514);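 also: 0% = vehicle only and 100% = reference agonist; nearly all actives have a fitted effect of over 70% in size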
How it was run: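 Reporter-gene assay. […] controls beta-lactamase in HEK 293 GripTite cells; after 18 hrs with compound, CCF4 substrate is added for 2 hrs and fluorescence is read.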

[20] = molecular target: Thyroid hormone receptor beta (Homo sapiens) (UniProt P10828); experiment: qHTS assay for small molecule antagonists of thyroid hormone receptor beta signaling (AID 588547; active = well fitted inhibition curve with a large enough effect in the signal ratio, with a control signal flat, not every such curve was filed as active; the % refers to the signal ratio); conditions: TR-UAS-bla HEK293, beta-lactamase ratio, antagonist mode, 18 h
How it was run: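 TR-UAS-bla GripTite HEK293 cells in 2% charcoal/dextran FBS medium; compounds 0.59 nM to 92 uM with T3 at 0.4nM final, 18 h at 37 C. Beta-lactamase read by CCF4 fluorescence (460/530 nm); Hill fits gave IC50 and efficacy.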

Chain of Voltage-gated inwardly rectifying potassium channel KCNH2 (Homo sapiens) (Q12809 whole entry, looked up): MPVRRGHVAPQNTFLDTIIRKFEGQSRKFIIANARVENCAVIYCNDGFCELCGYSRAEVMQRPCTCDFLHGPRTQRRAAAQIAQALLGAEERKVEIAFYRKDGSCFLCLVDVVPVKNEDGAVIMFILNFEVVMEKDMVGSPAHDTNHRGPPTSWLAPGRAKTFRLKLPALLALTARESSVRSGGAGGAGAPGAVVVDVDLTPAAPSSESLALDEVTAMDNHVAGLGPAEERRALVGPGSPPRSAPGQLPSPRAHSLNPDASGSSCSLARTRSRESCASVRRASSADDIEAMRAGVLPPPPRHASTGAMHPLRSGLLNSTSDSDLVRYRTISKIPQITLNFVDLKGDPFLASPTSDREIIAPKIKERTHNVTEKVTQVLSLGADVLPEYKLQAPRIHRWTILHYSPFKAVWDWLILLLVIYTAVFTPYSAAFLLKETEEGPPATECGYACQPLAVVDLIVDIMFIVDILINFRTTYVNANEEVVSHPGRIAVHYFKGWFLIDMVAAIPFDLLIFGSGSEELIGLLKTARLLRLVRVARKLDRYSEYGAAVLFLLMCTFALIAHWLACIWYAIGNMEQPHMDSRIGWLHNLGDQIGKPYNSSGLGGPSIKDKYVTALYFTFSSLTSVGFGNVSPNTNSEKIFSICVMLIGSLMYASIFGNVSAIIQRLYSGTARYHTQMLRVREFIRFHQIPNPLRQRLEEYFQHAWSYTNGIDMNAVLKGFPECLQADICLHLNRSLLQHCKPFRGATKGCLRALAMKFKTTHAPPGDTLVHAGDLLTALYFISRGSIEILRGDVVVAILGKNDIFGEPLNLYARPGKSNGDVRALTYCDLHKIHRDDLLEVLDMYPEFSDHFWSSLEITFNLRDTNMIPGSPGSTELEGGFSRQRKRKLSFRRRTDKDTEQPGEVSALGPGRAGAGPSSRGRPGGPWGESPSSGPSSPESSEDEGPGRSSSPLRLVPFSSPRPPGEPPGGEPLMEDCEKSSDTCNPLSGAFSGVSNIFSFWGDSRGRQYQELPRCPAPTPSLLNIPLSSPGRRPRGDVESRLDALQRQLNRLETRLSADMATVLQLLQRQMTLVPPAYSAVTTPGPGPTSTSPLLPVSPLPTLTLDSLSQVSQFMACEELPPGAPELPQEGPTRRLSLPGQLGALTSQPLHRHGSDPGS
Chain of Peroxisome proliferator-activated receptor gamma (Homo sapiens) (P37231 whole entry, looked up): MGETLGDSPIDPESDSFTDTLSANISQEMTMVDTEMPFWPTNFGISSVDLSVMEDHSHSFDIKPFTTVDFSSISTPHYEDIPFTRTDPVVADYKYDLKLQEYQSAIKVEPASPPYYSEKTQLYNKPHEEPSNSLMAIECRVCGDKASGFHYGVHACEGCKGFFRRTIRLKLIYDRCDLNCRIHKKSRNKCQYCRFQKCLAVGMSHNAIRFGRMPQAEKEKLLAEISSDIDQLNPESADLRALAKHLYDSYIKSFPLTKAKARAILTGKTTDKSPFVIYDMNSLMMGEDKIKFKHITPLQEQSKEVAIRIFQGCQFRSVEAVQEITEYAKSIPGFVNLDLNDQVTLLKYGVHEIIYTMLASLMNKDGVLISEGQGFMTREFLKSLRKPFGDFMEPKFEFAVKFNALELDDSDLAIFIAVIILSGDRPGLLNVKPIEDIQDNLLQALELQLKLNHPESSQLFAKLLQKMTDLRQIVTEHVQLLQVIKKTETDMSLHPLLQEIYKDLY
Chain of Glucocorticoid receptor (Homo sapiens) (P04150 whole entry, looked up): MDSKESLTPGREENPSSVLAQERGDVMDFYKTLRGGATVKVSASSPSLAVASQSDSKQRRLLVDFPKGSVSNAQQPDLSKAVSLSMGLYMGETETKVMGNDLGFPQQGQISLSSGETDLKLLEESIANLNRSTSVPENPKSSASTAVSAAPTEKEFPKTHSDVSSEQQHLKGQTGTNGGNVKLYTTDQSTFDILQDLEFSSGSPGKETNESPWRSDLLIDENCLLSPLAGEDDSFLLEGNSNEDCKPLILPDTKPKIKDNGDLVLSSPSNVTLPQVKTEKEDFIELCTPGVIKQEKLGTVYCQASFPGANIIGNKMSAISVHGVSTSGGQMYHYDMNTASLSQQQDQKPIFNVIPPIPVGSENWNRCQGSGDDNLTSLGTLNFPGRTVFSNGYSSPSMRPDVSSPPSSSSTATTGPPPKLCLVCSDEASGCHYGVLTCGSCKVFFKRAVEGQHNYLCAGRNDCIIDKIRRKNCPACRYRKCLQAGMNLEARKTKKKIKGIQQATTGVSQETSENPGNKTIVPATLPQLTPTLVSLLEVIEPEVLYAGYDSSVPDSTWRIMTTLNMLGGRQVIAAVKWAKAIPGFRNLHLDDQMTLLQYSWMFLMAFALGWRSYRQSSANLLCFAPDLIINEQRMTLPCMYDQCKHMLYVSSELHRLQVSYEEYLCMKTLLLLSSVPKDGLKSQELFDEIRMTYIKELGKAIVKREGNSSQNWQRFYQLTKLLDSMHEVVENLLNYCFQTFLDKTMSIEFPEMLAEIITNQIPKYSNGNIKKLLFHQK
Chain of Bile acid receptor (Homo sapiens) (Q96RI1 whole entry, looked up): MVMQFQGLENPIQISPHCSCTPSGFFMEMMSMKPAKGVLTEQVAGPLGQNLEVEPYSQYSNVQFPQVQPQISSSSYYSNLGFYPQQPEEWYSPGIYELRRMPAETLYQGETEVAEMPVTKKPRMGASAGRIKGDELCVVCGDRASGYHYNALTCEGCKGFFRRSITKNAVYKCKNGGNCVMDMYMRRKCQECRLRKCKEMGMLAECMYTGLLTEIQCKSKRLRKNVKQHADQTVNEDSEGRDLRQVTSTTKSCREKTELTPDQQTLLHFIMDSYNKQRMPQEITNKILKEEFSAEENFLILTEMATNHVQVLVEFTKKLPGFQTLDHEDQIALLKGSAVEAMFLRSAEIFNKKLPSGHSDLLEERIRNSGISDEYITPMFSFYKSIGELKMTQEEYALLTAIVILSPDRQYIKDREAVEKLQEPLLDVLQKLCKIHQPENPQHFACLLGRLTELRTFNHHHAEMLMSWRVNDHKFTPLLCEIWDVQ
Chain of Estrogen receptor (Homo sapiens) (P03372 whole entry, looked up): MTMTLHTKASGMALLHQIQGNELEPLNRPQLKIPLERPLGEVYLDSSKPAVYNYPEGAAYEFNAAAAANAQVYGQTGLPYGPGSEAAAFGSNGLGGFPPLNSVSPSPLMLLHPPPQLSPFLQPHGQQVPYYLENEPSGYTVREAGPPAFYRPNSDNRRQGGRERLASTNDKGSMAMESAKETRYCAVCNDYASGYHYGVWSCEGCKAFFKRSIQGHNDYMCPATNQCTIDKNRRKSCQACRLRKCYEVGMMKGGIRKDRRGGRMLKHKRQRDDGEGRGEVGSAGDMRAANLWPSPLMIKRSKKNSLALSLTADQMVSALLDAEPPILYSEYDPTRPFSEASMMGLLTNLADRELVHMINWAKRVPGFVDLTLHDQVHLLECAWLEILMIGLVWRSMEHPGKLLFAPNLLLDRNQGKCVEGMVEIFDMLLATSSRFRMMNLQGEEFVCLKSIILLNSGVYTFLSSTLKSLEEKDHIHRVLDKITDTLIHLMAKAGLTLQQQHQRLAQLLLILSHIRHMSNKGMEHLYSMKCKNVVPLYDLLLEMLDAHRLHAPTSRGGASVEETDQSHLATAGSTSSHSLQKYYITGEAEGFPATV
Chain of Vitamin D3 receptor (Homo sapiens) (P11473 whole entry, looked up): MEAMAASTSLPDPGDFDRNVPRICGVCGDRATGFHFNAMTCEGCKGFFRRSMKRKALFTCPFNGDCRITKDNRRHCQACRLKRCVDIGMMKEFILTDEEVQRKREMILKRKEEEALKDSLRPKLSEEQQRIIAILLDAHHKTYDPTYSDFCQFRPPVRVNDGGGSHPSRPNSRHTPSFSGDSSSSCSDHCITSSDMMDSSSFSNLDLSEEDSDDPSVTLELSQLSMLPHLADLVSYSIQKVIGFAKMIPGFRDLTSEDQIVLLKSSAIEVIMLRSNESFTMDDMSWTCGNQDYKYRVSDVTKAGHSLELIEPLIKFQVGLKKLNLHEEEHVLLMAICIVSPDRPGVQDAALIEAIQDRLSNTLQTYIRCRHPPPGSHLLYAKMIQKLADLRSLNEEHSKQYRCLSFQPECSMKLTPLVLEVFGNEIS
Chain of Peroxisome proliferator-activated receptor delta (Homo sapiens) (Q03181 whole entry, looked up): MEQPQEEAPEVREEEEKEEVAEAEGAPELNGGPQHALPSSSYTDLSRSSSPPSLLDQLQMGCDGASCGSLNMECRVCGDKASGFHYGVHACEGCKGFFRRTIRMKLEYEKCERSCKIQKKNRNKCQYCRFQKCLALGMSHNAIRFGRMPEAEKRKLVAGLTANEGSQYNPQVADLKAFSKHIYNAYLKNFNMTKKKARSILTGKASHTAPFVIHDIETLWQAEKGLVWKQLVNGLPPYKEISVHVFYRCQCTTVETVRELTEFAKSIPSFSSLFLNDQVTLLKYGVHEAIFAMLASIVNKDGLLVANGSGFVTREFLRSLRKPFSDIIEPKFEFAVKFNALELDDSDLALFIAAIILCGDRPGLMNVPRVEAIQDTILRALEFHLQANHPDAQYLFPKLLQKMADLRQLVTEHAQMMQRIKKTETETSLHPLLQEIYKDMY
Chain of Retinoic acid receptor RXR-alpha (Homo sapiens) (P19793 whole entry, looked up): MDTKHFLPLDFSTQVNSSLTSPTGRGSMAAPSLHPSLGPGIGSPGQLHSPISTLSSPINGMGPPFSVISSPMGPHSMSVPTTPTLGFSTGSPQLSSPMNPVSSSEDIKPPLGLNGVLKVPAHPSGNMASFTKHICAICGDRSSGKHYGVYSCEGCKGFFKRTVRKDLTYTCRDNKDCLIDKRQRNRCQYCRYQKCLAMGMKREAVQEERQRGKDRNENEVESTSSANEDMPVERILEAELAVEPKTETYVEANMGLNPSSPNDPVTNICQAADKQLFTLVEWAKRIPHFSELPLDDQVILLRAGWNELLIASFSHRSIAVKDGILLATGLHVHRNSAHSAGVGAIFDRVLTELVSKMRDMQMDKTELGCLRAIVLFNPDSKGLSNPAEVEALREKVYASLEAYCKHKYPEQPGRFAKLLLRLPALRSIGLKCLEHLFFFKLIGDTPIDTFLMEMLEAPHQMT

C=CC(C)(O)CC/C=C(\C)CCC=C(C)C (stereo unspecified)
inactive: outcome [1] | activation [2] 1.37% | Potency [3] | outcome [5] | outcome [6] | outcome [7] | outcome [9] | outcome [10] | max response [12] 13.1% | Potency [13]
4.32%: max response [8]
18.5%: max response [4]
-3.85%: max response [11]

CC(C)[C@@H]1CC[C@@H](C)C[C@H]1O
-16.2%: max response [8]
inactive: activation [14] 9.8% | outcome [15] | outcome [1] | outcome [5] | outcome [6] | outcome [7] | outcome [16] | outcome [17] | outcome [9] | outcome [10] | Potency [13]
-3.98%: max response [4]

Cc1ccc(S(=O)(=O)O)cc1C
-21.8%: max response [11]
-1.2%: max response [8]
-12.1%: max response [4]
inactive: Potency [18] | Potency [19] | activation [2] 2.36% | Potency [3] | outcome [5] | outcome [6] | outcome [16] | outcome [17] | outcome [9] | max response [12] 10.6% | activity change % (negative = inhibition) [20] -0.818% | Potency [13]

c1ccc2ccccc2c1
-9.07% and -13.7%: max response [11]
inactive: Potency [18] | Potency [19] | outcome [1] | outcome [5] | outcome [6] | outcome [7] | outcome [16] | outcome [17] | outcome [9] | outcome [10] | max response [12] 0.585% and 18.2% | activity change % (negative = inhibition) [20] 2.25% and -17.5% | Potency [13]
-8.1% and -18.9%: max response [8]
-2.63% and 30.7%: max response [4]

C[C@H](CCC(=O)O)[C@H]1CC[C@H]2[C@@H]3[C@H](O)C[C@@H]4C[C@H](O)CC[C@]4(C)[C@H]3C[C@H](O)[C@]12C
8.31%: max response [11]
9.07%: max response [8]
inactive: Potency [18] | Potency [19] | activation [2] 0.114% | Potency [3] | outcome [6] | outcome [9] | max response [12] -12.8% | activity change % (negative = inhibition) [20] 5.64% | Potency [13]

C=C(C)C1CC=C(C)CC1 (stereo unspecified)
2.14%: max response [8]
inactive: Potency [18] | Potency [19] | activation [2] -1.86% and -2.03% | Potency [3] | outcome [16] | outcome [17] | outcome [9] | max response [12] 2.38% and 15.2%
0.388% and 6.57%: max response [11]

CO/N=C(/C(=O)N[C@@H]1C(=O)N2C(C(=O)O)=C(COC(N)=O)CS[C@H]12)c1ccco1
-0.122%: max response [11]
inactive: activation [2] 5.73% | Potency [3] | outcome [6] | outcome [16] | outcome [17] | outcome [9] | outcome [10] | max response [12] -5.55% | activity change % (negative = inhibition) [20] -0.0158% | Potency [13]
-14%: max response [8]

O=P(O)(O)O
inactive: outcome [1] | activation [2] -2.92% | Potency [3] | outcome [6] | outcome [7] | outcome [16] | outcome [17] | outcome [9] | max response [12] 2.87% | activity change % (negative = inhibition) [20] -9.56% | Potency [13]
6.72%: max response [11]
-7.11%: max response [8]

CCCCO
-9.48% and 0.366%: max response [8]
1.36% and -14.8%: max response [11]
inactive: outcome [1] | outcome [5] | outcome [6] | outcome [7] | outcome [16] | outcome [17] | outcome [9] | outcome [10] | max response [12] 4.41% and -4.75% | activity change % (negative = inhibition) [20] 5.68% and 1.89% | Potency [13]
1.82%: max response [4]

CC(O)[C@H]1CC[C@H]2[C@@H]3CC[C@@H]4C[C@@H](O)CC[C@]4(C)[C@H]3CC[C@]12C (stereo partly specified)
inactive: Potency [13]

Nc1nccs1
inactive: activation [2] 10.5% | outcome [5] | outcome [6] | outcome [16] | outcome [17] | outcome [9] | outcome [10] | max response [12] 4.13% | activity change % (negative = inhibition) [20] 8.98% | Potency [13]
-14.1%: max response [8]
-5.85%: max response [11]
-9.51%: max response [4]

Cc1ncc[nH]1
2.25%: max response [11]
5.14%: max response [8]
inactive: outcome [1] | Potency [3] | outcome [5] | outcome [6] | outcome [7] | outcome [16] | outcome [17] | outcome [9] | outcome [10] | max response [12] 11.5% | activity change % (negative = inhibition) [20] -11.5% | Potency [13]
34.3%: max response [4]

C=C1[C@@H]2CC[C@@H](C2)C1(C)C
inactive: Potency [13]

ClC(Cl)Cl
-1.18%: max response [11]
-2.31%: max response [8]
inactive: outcome [1] | activation [2] -4.49% | Potency [3] | outcome [16] | outcome [17] | outcome [9] | max response [12] 6.91% | activity change % (negative = inhibition) [20] -7.48% | Potency [13]

CC(C)(C)NCC(O)CSc1nc(-c2ccc(C(N)=O)s2)cs1 (stereo unspecified)
inactive: Potency [13]

C/C=C/C=C/C(=O)O
-7.77%: max response [8]
-4.17%: max response [11]
inactive: outcome [5] | outcome [6] | outcome [16] | outcome [17] | outcome [9] | outcome [10] | max response [12] 25.3% | activity change % (negative = inhibition) [20] 1.05% | Potency [13]
0.118%: max response [4]

O=C(OC[C@H]1O[C@](O)(COC(=O)c2cccnc2)[C@@H](OC(=O)c2cccnc2)[C@@H]1OC(=O)c1cccnc1)c1cccnc1
inactive: Potency [13]

O=C(O)c1cc(N=Nc2ccc(O)c(C(=O)O)c2)ccc1O
inactive: Potency [13]

Cn1nnnc1SCC1=C(C(=O)O)N2C(=O)[C@@H](NC(=O)[C@H](O)c3ccccc3)[C@H]2SC1
inactive: Potency [13]

NC(=O)C1c2ccccc2CCc2ccccc21
inactive: Potency [13]

CN[C@@H]1[C@@H](O)[C@@H](O[C@@H]2[C@@H](O)[C@H](OC3OC(CN)=CCC3N)[C@@H](N)C[C@H]2N)OC[C@]1(C)O (stereo partly specified)
inactive: Potency [13]
